# In PubChem BioAssay (EPA / NIEHS):
# Results filed as inconclusive are left out. The source made the active and inactive calls. The calls were made as follows, unless noted: active = hit-call score of the fitted dose curve at least 0.9, where 1 is the maximum; inconclusive = response in the unintended direction; inactive = score below 0.9.
# Experiments:
# [1] = test system: Sodium/Iodide Symporter (NIS), SLC5A5 (gene 6528); assay: CPHEA_Stoker_NIS_Inhibition_RAIU: CPHEA's Radioactive Iodide Uptake (RAIU) Assay for Sodium/Iodide Symporter (NIS) Inhibition, Stoker and Laws Labs (AID 2283841)
# In short: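 hNIS-HEK293T-EPA cells incubated 2 h at room temperature with compound (0.001–100 uM, 0.5% DMSO) and 329 pM final 125I in HBSS/10 mM HEPES, pH 7.4. Intracellular 125I counted; normalised to DMSO maximal uptake, triplicate, three biological replicates.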
# [2] = CPHEA_Stoker_NIS_Cytotoxicity: Cytotoxicity Assessment for CPHEA's Radioactive Iodide Uptake (RAIU) Assay for Sodium/Iodide Symporter (NIS) Inhibition, Stoker and Laws Labs (AID 2283897);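 as to AC50: active means loss of ATP signal versus DMSO meaning cytotoxicity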
# In short: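 hNIS-HEK293T-EPA cells, human NIS expressed in HEK293T, treated 2 h with chemicals (0.001–100 uM, 0.5% final DMSO). ATP content read by CellTiter-Glo luminescence; loss of signal analysed relative to DMSO.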
# [3] = CEETOX_H295R_11DCORT_noMTC: CeeTox H295R High-throughput Steroidogenesis Assay for 11-Deoxycortisol (11DCORT), maximum tolerated concentration (MTC) filtered results only (AID 2283911; active = hit-call score of the fitted dose curve at least 0.9, where 1 is the maximum; inactive = score below 0.9); conditions: actives raise or lower the signal
# Experimental: CEETOX_H295R is a cell-based, multiplexed-readout assay that uses H295R, a human adrenal gland cell line, with measurements taken at 48 hours after chemical dosing in a 96-well plate.CEETOX_H295R_11DCORT_noMTC is one of 12 assay component(s) measured or calculated from the CEETOX_H295R assay (11 hormones and 1 viability assay). It is designed to make measurements of hormone induction, a form of inducible reporter, as detected with absorbance signals by HPLC-MS-MS technology. The concentrations for these components have not been pre-filtered for the maximum tolerated concentration (MTC) based on the MTT assay (_noMTC).Data from the assay component CEETOX_H295R_11DCORT_noMTC was analyzed into 1 assay endpoint. This assay endpoint, CEETOX_H295R_11DCORT_noMTC, was analyzed with bidirectional fitting relative to DMSO as the negative control and baseline of activity. Using a type of inducible reporter, gain or loss-of-signal activity using HPLC-MS-MS was used to understand synthesis of 11-Deoxycortisol in H295R cell line at 48hr of chemical exposure, without filtering concentrations for maximum tolerated concentration (MTC). To generalize the intended target to other relatable targets, this assay endpoint is annotated to the steroid hormone intended target family, where the subfamily is glucocorticoids.
# Cell culture and media preparation procedures were conducted in accordance with OECD Test No. 456 guidelines, with minor modifications. H295R cells (ATCC CRL-2128) were expanded for 5 passages and frozen in batches in liquid nitrogen. Prior to the steroidogenesis assay, H295R cells were thawed and passed at least 4 times. The maximum passage was 10. Cells were maintained in a 1:1 mixture of DMEM/F12 supplemented with 5ml/L ITS+ Premix (BD Bioscience) and 12.5 ml/L Nu-Serum (BD Bioscience). After seeding cells into 96-well plates at 50-60% confluency, cells were allowed to adhere overnight. Prior to chemical testing, culture medium was replaced with 175 uL medium containing 10 uM forskolin to stimulate steroidogenesis for 48 hours. Following prestimulation, forskolin medium was replaced with medium containing test chemical solubilized in DMSO (ensuring a final concentration of 0.1% DMSO). Test chemicals were incubated for 48 hours, then the medium was removed and split into 2 vials containing approximately 75uL each, and stored at -80 C prior to hormone analysis. For steroid quantification, media samples were shipped to OpAns, LLC (Durham, NC) on dry ice, and samples were thawed to room temperature prior to liquid-liquid extraction. Steroid hormones were extracted from media samples using methyl tertbutyl ether (MTBE). An extra derivatization with dansyl chloride was included for estrogen (estrone and estradiol) detection only. Steroid hormones were separated by HPLC, eluted using a reverse phase C18 gradient with electrospray positive ionization, followed by quantification by tandem mass spectrometry (MS/MS). Data were acquired on a MassHunter Workstation Acquisition version B03.01 (Agilent Technologies, Inc.) and processed using MassHunter Quantitative Analysis for QQQ. Accuracy was determined for each hormone analyte from 3 standards to determine upper and lower limits of quantification (ULOQ and LLOQ, respectively) using a 7-point standard curve. Precision and accuracy of the extraction and quantification methods were calculated as the percent relative standard deviation (%RSD) of the spiked standards and percent spiked standard recovered, respectively. The goal was to achieve 100% accuracy (i.e., recover all spiked-in standard at quantification with minimal loss during run time) and good precision (i.e., have %RSD <15% to ensure reproducibility). Test medium was removed following chemical exposure, and cell viability was evaluated in the same wells by MTT. MTT procedures were as follows: after removal of test medium, 500 uL of 0.5 mg/ml of 3-[4,5-dimethylthiazol-2-y]2,5-diphenyltetrazoliumbromide solution was added to the cells. […]
# [4] = CEETOX_H295R_OHPREG_noMTC: CeeTox H295R High-throughput Steroidogenesis Assay for OH-Pregnenolone (OHPREG), maximum tolerated concentration (MTC) filtered results only (AID 2283912; active = hit-call score of the fitted dose curve at least 0.9, where 1 is the maximum; inactive = score below 0.9); conditions: actives raise or lower the signal
# In short: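 Medium 17alpha-hydroxypregnenolone quantified by reverse-phase HPLC-MS/MS after 48 h chemical exposure of forskolin-prestimulated (10 uM, 48 h) H295R, 0.1% DMSO final. Fitting bidirectional relative to DMSO; no maximum-tolerated-concentration filtering applied.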
# [5] = CEETOX_H295R_OHPROG_noMTC: CeeTox H295R High-throughput Steroidogenesis Assay for OH-Progesterone (OHPROG), maximum tolerated concentration (MTC) filtered results only (AID 2283914; active = hit-call score of the fitted dose curve at least 0.9, where 1 is the maximum; inactive = score below 0.9); conditions: actives raise or lower the signal
# In short: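 After 48 h forskolin (10 uM) prestimulation, H295R adrenal cells received test chemical in 0.1% DMSO for 48 h. Medium 17alpha-hydroxyprogesterone was MTBE-extracted and measured by HPLC-MS/MS; gain or loss relative to DMSO, no MTT-based MTC filtering.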
# [6] = CEETOX_H295R_CORTISOL_noMTC: CeeTox H295R High-throughput Steroidogenesis Assay for Cortisol, maximum tolerated concentration (MTC) filtered results only (AID 2283916; active = hit-call score of the fitted dose curve at least 0.9, where 1 is the maximum; inactive = score below 0.9); conditions: actives raise or lower the signal
# In short: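 Cortisol secretion measured by LC-MS/MS after 48 h chemical treatment (final 0.1% DMSO) of forskolin-primed (10 uM, 48 h) H295R cells; gain or loss fitted relative to DMSO, without maximum-tolerated-concentration filtering.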
# [7] = CEETOX_H295R_CORTIC_noMTC: CeeTox H295R High-throughput Steroidogenesis Assay for Corticosterone (CORTIC), maximum tolerated concentration (MTC) filtered results only (AID 2283917; active = hit-call score of the fitted dose curve at least 0.9, where 1 is the maximum; inactive = score below 0.9); conditions: actives raise or lower the signal
# In short: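 Human adrenal H295R cells were prestimulated 48 h with 10 uM forskolin, then exposed 48 h to chemical in 0.1% DMSO. Medium corticosterone was MTBE-extracted and quantified by HPLC-MS/MS; bidirectional fits versus DMSO, concentrations not MTC-filtered.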
# [8] = CEETOX_H295R_DOC_noMTC: CeeTox H295R High-throughput Steroidogenesis Assay for DOC, maximum tolerated concentration (MTC) filtered results only (AID 2283918; active = hit-call score of the fitted dose curve at least 0.9, where 1 is the maximum; inactive = score below 0.9); conditions: actives raise or lower the signal
# In short: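 11-Deoxycorticosterone secreted by human adrenal H295R cells quantified by HPLC-MS/MS after 48 h chemical exposure (0.1% DMSO), following 48 h 10 uM forskolin prestimulation. Concentrations not filtered by MTT-derived MTC; bidirectional fitting.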
# [9] = CEETOX_H295R_ESTRADIOL_noMTC: CeeTox H295R High-throughput Steroidogenesis Assay for Estradiol, maximum tolerated concentration (MTC) filtered results only (AID 2283919; active = hit-call score of the fitted dose curve at least 0.9, where 1 is the maximum; inactive = score below 0.9); conditions: actives raise or lower the signal
# In short: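 Readout: dansyl-derivatized estradiol quantified by LC-MS/MS in medium from H295R cells dosed 48 h (0.1% DMSO) following 48 h forskolin (10 uM) prestimulation. Gain or loss of signal fitted against DMSO; no MTC filtering applied.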
# [10] = CEETOX_H295R_ANDR_noMTC: CeeTox H295R High-throughput Steroidogenesis Assay for Androstenedione (ANDR), maximum tolerated concentration (MTC) filtered results only (AID 2283915; active = hit-call score of the fitted dose curve at least 0.9, where 1 is the maximum; inactive = score below 0.9); conditions: actives raise or lower the signal
# In short: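 Androstenedione secreted into medium was measured by LC-MS/MS after MTBE extraction. Human adrenal H295R cells received 10 uM forskolin for 48 h before 48 h chemical exposure (0.1% DMSO). Gain or loss fitted against DMSO, including concentrations above the MTT-derived MTC.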
smiles,measurement,setting,value
CCCCCCCCCC[N+](C)(CCCCCCCCCC)CCC[Si](OC)(OC)OC,outcome,[1],inactive
same,outcome,[2],inactive
C[N+](C)(C)CCCNS(=O)(=O)C(F)(F)C(F)(F)C(F)(F)C(F)(F)C(F)(F)C(F)(F)C(F)(F)C(F)(F)F,AC50,[1],7.09 µM (active)
Cc1ccc([N+](=O)[O-])cc1N,outcome,[1],inactive
same,outcome,[2],inactive
c1ccc(Nc2cccc3ccccc23)cc1,AC50,[1],21.5 µM (active)
same,outcome,[2],inactive
CCCCCCCCCCCCCCCCCCOS(=O)(=O)O,outcome,[1],inactive
same,outcome,[2],inactive
CC(C)c1ccc(O)c(C(C)C)c1,outcome,[1],inactive
same,outcome,[2],inactive
same,outcome,[3],inactive
same,outcome,[4],inactive
same,outcome,[5],inactive
same,outcome,[6],inactive
same,AC50,[7],31.2 µM (active)
same,outcome,[8],inactive
same,outcome,[9],inactive
O=C(Oc1ccccc1)c1ccccc1O,outcome,[1],inactive
same,outcome,[2],inactive
CCCCC/C=C\C/C=C\CCCCCCCC(=O)O,outcome,[1],inactive
same,AC50,[2],80.1 µM (active)
C/C=C/C=C/CCCCCCCO,outcome,[1],inactive
same,outcome,[2],inactive
CO[Si](C)(C)OC,outcome,[1],inactive
same,outcome,[2],inactive
CN(C)c1ccc2nc3ccc(=[N+](C)C)cc-3sc2c1,outcome,[1],inactive
same,AC50,[2],50 µM (active)
CCCCC1C(=O)N(c2ccccc2)N(c2ccccc2)C1=O,outcome,[3],inactive
same,outcome,[4],inactive
same,outcome,[6],inactive
same,outcome,[7],inactive
same,outcome,[8],inactive
O=C(Nc1ccccc1)c1cc(Cl)ccc1O,AC50,[1],0.851 µM (active)
same,outcome,[2],inactive
N#Cc1ccc(C2CCCc3cncn32)cc1 (stereo unspecified),outcome,[3],inactive
same,outcome,[4],inactive
same,AC50,[5],2.31 µM (active)
same,AC50,[6],2.52 µM (active)
same,AC50,[7],1.44 µM (active)
same,AC50,[8],1.98 µM (active)
CCCC=C(C=O)CC,outcome,[3],inactive
same,outcome,[4],inactive
same,outcome,[5],inactive
same,outcome,[6],inactive
same,outcome,[7],inactive
same,outcome,[8],inactive
same,outcome,[9],inactive
Oc1ccc(-c2ccccc2)c(Cl)c1,outcome,[1],inactive
same,outcome,[2],inactive
COc1ccc(C(=O)/C(Br)=C\C(=O)O)cc1,AC50,[3],65.2 µM (active)
same,AC50,[4],14.2 µM (active)
same,AC50,[5],58.3 µM (active)
same,AC50,[10],39.2 µM (active)
same,AC50,[6],50 µM (active)
same,AC50,[7],57.8 µM (active)
same,AC50,[8],13.6 µM (active)
COc1ccc(-c2coc3cc(O)cc(O)c3c2=O)cc1,AC50,[1],9.92 µM (active)
same,outcome,[2],inactive
COc1ccc(C(=O)c2ccccc2)c(O)c1,outcome,[1],inactive
same,outcome,[2],inactive
O=C(OCCc1ccccc1)c1ccccc1,outcome,[1],inactive
same,outcome,[2],inactive
C=CCOC(=O)c1ccc(C(=O)OCC=C)c(C(=O)OCC=C)c1,AC50,[1],10.2 µM (active)
same,outcome,[2],inactive
C=C1C[C@H]2[C@@H]3C=C(C)C4=CC(=O)CC[C@]4(C)[C@H]3CC[C@]2(C)[C@@]1(OC(C)=O)C(C)=O,outcome,[1],inactive
same,outcome,[2],inactive
N#Cc1ccc(C(c2ccc(C#N)cc2)n2cncn2)cc1,outcome,[3],inactive
same,outcome,[4],inactive
same,outcome,[5],inactive
same,outcome,[10],inactive
same,AC50,[6],4.92 µM (active)
same,outcome,[7],inactive
same,outcome,[8],inactive
same,AC50,[9],0.0183 µM (active)
O=C(OCc1ccccc1)c1ccc(O)cc1,outcome,[1],inactive
same,outcome,[2],inactive
CCCCCCCOC(=O)c1ccc(O)cc1,outcome,[1],inactive
same,outcome,[2],inactive
O=C(O)c1cc(O)c2ccccc2c1O,outcome,[1],inactive
same,outcome,[2],inactive
